Pf Dd2 growth = blocks in vitro growth of P. falciparum Dd2; P. falciparum Dd2 growth, SYBR Green, 72 h; Potency, µM (series often up to 28.9 µM), hits mostly inhibitors; AID 1347417; 4.3% of 120,000 active; active = well fitted inhibition curve with a large enough effect; note: nearly all actives have a fitted effect of over 65% in size
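Infected erythrocytes (Dd2, 0.3% parasitemia, 2.5% hematocrit final) are added to compound in RPMI-1640/Albumax II medium, grown 72 h at 37C in low oxygen, then lysed with saponin/Triton-X containing SYBR Green and read by fluorescence.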
A number is an active result; [ ] = dose if it differs, or a comment. The full list was thinned out, with hits kept by preference.

CCC(=O)N1CCc2cc(Br)cc(S(=O)(=O)NCCc3cccc(C)c3)c21 was read as Pf Dd2 growth inactive.
`CN1Cc2ccc(N3CCOCC3)nc2C(C)(C(=O)NCCCn2ccnc2)C1` (centres undefined) gave Pf Dd2 growth inactive.
CC(=O)N1CCN(c2nc3c(s2)CC(C(=O)Nc2cc(F)cc(F)c2)CC3)CC1 (centres undefined) was read as Pf Dd2 growth 4.5µM.
Cc1ccc(CNC(=O)Cn2c(-c3ccc(F)cc3)nc(C)c(CCO)c2=O)cc1 was read as Pf Dd2 growth inactive.
COc1cc2nc(Nc3cccc(C)c3)nc(N)c2cc1OC was read as Pf Dd2 growth 2.51µM.
Screening CCc1ccc(-n2c(=O)c3cccnc3n2CC(=O)Nc2cc(F)ccc2F)cc1 returned Pf Dd2 growth 5µM.
`Cc1ncoc1C(=O)N1CCC[C@H](n2c(=O)n(C)c3cccnc32)C1` gave Pf Dd2 growth inactive.
`O=C(c1ccc2c(c1)OCO2)N1CCC2(CC1)NC(=O)N(Cc1ccccc1)C2=O` gave Pf Dd2 growth inactive.
`CC(=O)N1CCC2(CC1)C(=NC1CCCCC1)NC(=O)N2c1cccnc1` gave Pf Dd2 growth inactive.
For O=C(c1cccc2nccnc12)N1CCc2c(ncnc2N2CCOCC2)C1 the results were Pf Dd2 growth inactive.
For Cc1noc(-c2cccc(OC3CN(C(=O)Cc4ccccc4)C3)c2)n1 the results were Pf Dd2 growth inactive[5.79 µM].
O=C(NCc1ccc2c(c1)OCO2)C1CN(Cc2ccccc2)C(=O)N1 (centres undefined) was read as Pf Dd2 growth inactive.
Screening Cc1ccc(CN2CCC3(CC2)COc2ccccc2CN3)cc1 returned Pf Dd2 growth 6.31µM.
Screening FC(F)(F)CN1C2CCC1CN(c1nnc(Cl)c3ccccc13)C2 returned Pf Dd2 growth 0.71µM.
`CC(C)CC(NC(=O)C1=NNC(=O)CC1)c1nnc2n1CCNCC2` (centres undefined) gave Pf Dd2 growth inactive.
For Cc1ccc(C)c(CSc2nc(-c3ccccc3F)nc3c2Cc2c(CO)cnc(C)c2O3)c1 the results were Pf Dd2 growth 8.91µM.
For COc1ccc(NC(=O)N2CCc3c(C(=O)N(C)Cc4ccco4)cccc32)cc1 the results were Pf Dd2 growth inactive.
For COc1ccc(OC)c(NC(=O)c2c(NCc3ccc(OC)c(OC)c3)sc3c2CCC(C)C3)c1 (centres undefined) the results were Pf Dd2 growth 5.6µM.
For O=C(c1ccc(Oc2ccc(CN3CCCC3)cc2F)nc1)N1CCCCC1 the results were Pf Dd2 growth 7.08µM.
For COc1ccc(C(=O)NC2CCN(C(=O)c3cc4c(=O)[nH]c(C)cn4n3)CC2)cc1 the results were Pf Dd2 growth inactive.
COCCc1noc([C@@H]2CC(F)(F)CN2C(=O)c2cccc(C)n2)n1 was read as Pf Dd2 growth inactive.
Screening CNC(=O)c1cnn2c1CN(C(=O)c1cccnc1)CC2 returned Pf Dd2 growth inactive.
CCOc1ccc(Cn2nnc(C(=O)Nc3ccc(Cl)cc3)c2N)cc1 was read as Pf Dd2 growth inactive.
Screening Cc1cnc(CC2CCN(S(=O)(=O)c3cn(C)cn3)C2)n1C(C)C (centres undefined) returned Pf Dd2 growth inactive.
`O=C(Cc1cccc(Cl)c1)N1CCC2(CC1)CC(O)CCO2` (centres undefined) gave Pf Dd2 growth inactive.
Screening Cc1ccc(-c2nc(CNC(=O)[C@@H]3C[C@@H](O)CN3)[nH]c2-c2ccccn2)cc1 returned Pf Dd2 growth inactive.
`CC(C)NC(=O)NC[C@H]1COCc2nc3cc(C(F)(F)F)ccc3n21` gave Pf Dd2 growth inactive.
COc1ccc(C2c3[nH]c4ccccc4c3CCN2C(=O)CCC2CCCC2)cc1 (centres undefined) was read as Pf Dd2 growth inactive.
For O=C1CC(c2ccccc2)N(C(=O)CNC(=O)c2n[nH]c3ccccc23)CCCCCN1 (centres undefined) the results were Pf Dd2 growth inactive.
`COc1ccc(OC2CN(C(=O)c3ccc4c(c3)OCO4)C2)cc1` gave Pf Dd2 growth inactive.
For CC(=O)N1CCC(N2C[C@@H](F)[C@@H](OCc3nc4ccccc4[nH]3)C2)CC1 the results were Pf Dd2 growth inactive.
For COc1ccc(C(=O)N2C[C@@H](CO)[C@H](c3ccncc3)C2)c(OC)c1 the results were Pf Dd2 growth inactive.
C=CCc1ccccc1OCC(O)CN1CCN(c2ccccc2)CC1 (centres undefined) was read as Pf Dd2 growth inactive.
For Cc1ccsc1C(=O)N1CCC2(CC1)NC(=O)N(c1ccccc1)N2 the results were Pf Dd2 growth inactive.
COCCNC(=O)CCCN1C(=O)COc2ccc(C(=O)COc3c(C)ccc(C)c3C)cc21 was read as Pf Dd2 growth 10µM.
COCCO[C@H]1C(=O)N(C2CCN(C(=O)c3cccnc3)CC2)[C@H]1c1ccncc1 was read as Pf Dd2 growth inactive.
